Test results: the supplement of paper PMC10849652
Targets with a hit are over-represented here; the source holds about 8,800 in all. About 0.5% of all pairs of compound and target were hits.

What was measured:
Assay in all cases: log2 fold change, soluble protein after heating vs DMSO (PISA); higher = thermal stabilisation; K562 lysate, 10 uM; active = over 0.2 and 3.5 SD of the protein, either way, in both replicates (recomputed)
[1] = compound: CCCS(=O)(=O)Nc1ccc(F)c(C(=O)c2c[nH]c3ncc(-c4ccc(Cl)cc4)cc23)c1F [vemurafenib]
Outline: (§1)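 The values are log-two fold changes in thermal stability compared with solvent controls and come from duplicates. They were obtained by TMTpro 16plex LC-MS/MS, with channel sums equalised, on the supernatant after 21,000xg for 90 min. That supernatant came from crude K562 extract at 1 mg/mL protein treated with 10 μM compound for 30 min, heated for 3 min across 48°C-58°C, pooled and brought to 0.5% NP-40 at 4°C.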

[2] = compound: CCCS(=O)(=O)Nc1ccc(F)c(C(=O)c2c[nH]c3ncc(Cl)cc23)c1F
Outline: as §1

[3] = compound: CCN(CCCOc1ccc2c(Nc3cc(CC(=O)Nc4cccc(F)c4)[nH]n3)ncnc2c1)CCOP(=O)(O)O [barasertib]
Outline: as §1

[4] = compound: CC[C@@H]1C(=O)N(C)c2cnc(Nc3ccc(C(=O)NC4CCN(C)CC4)cc3OC)nc2N1C1CCCC1
Outline: as §1

[5] = compound: CC[C@@H]1C(=O)N(C)c2cnc(Nc3ccc(C(=O)N[C@H]4CC[C@H](N5CCN(CC6CC6)CC5)CC4)cc3OC)nc2N1C(C)C [volasertib]
Outline: as §1

[6] = compound: CCn1c(C(=O)N(C2CC2)C2CC2)cc2c3c(ncn3C)c(Nc3cc(C)n(C)n3)nc21
Outline: as §1

[7] = compound: CCn1cc(-c2ccnc3[nH]c(-c4cccc(CN(C)C)c4)cc23)c(-c2ccc(NC(=O)N(C)C)cc2)n1
Outline: as §1

[8] = compound: CN1CCC(CNc2ccc3ncc(-c4cccc(OC(F)(F)F)c4)n3n2)CC1
Outline: as §1

[9] = compound: CN1CCN(CCOc2cc(OC3CCOCC3)c3c(Nc4c(Cl)ccc5c4OCO5)ncnc3c2)CC1 [saracatinib]
Outline: as §1

[10] = compound: CN1CCN(c2nc(C3=C(c4c[nH]c5ccccc45)C(=O)NC3=O)c3ccccc3n2)CC1 [sotrastaurin]
Outline: as §1

[11] = compound: CN1CC[C@H](c2c(O)cc(O)c3c(=O)cc(-c4ccccc4Cl)oc23)[C@H](O)C1 [alvocidib]
Outline: as §1

[12] = compound: CN1CCc2c(c3ccccc3n2Cc2ccc(C(=O)NO)cc2)C1 [Tubastatin A]
Outline: as §1

[13] = compound: CNC(=O)C1=CC=CC=C1NC2=NC(=NC=C2Cl)NC3=C(C=C(C=C3)N4CCOCC4)OC
Outline: as §1

[14] = compound: CNC(=O)c1ccc(Nc2ncc(C(F)(F)F)c(NCc3nccnc3N(C)S(C)(=O)=O)n2)cc1 [defactinib]
Outline: as §1

[15] = compound: CNc1nc(-c2ccc3c(N)n[nH]c3c2)cc(N2C[C@@H](C(=O)NC3CCCCC3)CC[C@H]2C)n1
Outline: as §1

[16] = compound: COC(=O)N[C@@H](C)CNc1nccc(-c2cn(C(C)C)nc2-c2cc(Cl)cc(NS(C)(=O)=O)c2F)n1 [encorafenib]
Outline: as §1

[17] = compound: COC(=O)[C@H](CCSC)NC(=O)C1=C(C=C(C=C1)NC[C@H](CS)N)C2=CC=CC=C2
Outline: as §1

[18] = compound: COc1cc(Nc2ncc3c(n2)-c2ccc(Cl)cc2C(c2c(F)cccc2OC)=NC3)ccc1C(=O)O [alisertib]
Outline: as §1

[19] = compound: COc1cc2nc(-c3cc(F)ccc3O)nc(N[C@@H]3CNC[C@H]3C(C)(C)O)c2cc1OC
Outline: as §1

[20] = compound: COc1cc2ncnc(Nc3ccc(F)c(Cl)c3)c2cc1OCCCN1CCOCC1 [gefitinib]
Outline: as §1

Measured: log2 fold change

SLC20A1 (UniProt Q8WUM9)
UniProt Q8WUM9, sequence (Q8WUM9 whole entry, looked up): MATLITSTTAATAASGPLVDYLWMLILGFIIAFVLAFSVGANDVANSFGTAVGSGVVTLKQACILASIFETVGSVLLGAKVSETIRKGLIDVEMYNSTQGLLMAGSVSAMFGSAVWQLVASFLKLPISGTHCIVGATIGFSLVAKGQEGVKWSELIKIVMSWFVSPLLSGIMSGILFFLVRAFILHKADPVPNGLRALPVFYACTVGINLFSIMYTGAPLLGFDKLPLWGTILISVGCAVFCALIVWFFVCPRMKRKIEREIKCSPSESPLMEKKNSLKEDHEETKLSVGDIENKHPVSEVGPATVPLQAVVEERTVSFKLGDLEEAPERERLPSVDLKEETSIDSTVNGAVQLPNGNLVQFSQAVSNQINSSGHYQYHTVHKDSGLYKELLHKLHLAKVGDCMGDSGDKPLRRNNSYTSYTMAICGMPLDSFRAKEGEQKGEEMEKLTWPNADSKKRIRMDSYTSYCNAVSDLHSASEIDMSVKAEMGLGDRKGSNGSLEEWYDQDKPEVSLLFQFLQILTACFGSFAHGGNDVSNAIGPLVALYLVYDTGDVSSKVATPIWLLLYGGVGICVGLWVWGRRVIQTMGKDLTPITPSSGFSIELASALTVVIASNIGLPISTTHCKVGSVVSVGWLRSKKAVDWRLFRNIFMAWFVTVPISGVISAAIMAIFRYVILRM
active: [4] 0.416
inactive: [1] 0.099 | [2] -0.004 | [3] 0.009 | [5] -0.028 | [6] -0.061 | [7] 0.153 | [8] -0.013 | [9] 0.063 | [10] -0.006 | [11] 0.002 | [12] 0.054 | [13] -0.012 | [14] -0.155 | [15] 0.016 | [16] -0.039 | [17] -0.057 | [18] -0.026 | [19] 0.036 | [20] 0.05

STN1 (UniProt Q9H668)
UniProt Q9H668, sequence (Q9H668 whole entry, looked up): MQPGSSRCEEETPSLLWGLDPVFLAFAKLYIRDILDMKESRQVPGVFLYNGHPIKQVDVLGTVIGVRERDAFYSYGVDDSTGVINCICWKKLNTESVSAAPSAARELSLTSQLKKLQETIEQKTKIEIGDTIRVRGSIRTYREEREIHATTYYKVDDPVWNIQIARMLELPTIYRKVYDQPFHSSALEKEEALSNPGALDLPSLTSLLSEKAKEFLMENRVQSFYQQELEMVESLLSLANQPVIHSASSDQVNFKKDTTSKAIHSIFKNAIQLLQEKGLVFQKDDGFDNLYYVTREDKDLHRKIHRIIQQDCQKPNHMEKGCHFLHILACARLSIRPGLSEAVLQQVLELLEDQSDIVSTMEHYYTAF
inactive: [1] 0.047 | [2] -0.389 | [3] 0.114 | [4] -0.071 | [5] -0.068 | [6] -0.016 | [7] -0.179 | [8] 0.31 | [10] -0.025 | [11] -0.078 | [12] -0.032 | [13] 0.173 | [14] 0.016 | [16] 0.024 | [17] -0.149 | [18] -0.026 | [20] 0.053
active: [19] -0.562

SLC30A6 isoform 2 (UniProt Q6NXT4)
UniProt Q6NXT4, sequence (Q6NXT4 whole entry, looked up): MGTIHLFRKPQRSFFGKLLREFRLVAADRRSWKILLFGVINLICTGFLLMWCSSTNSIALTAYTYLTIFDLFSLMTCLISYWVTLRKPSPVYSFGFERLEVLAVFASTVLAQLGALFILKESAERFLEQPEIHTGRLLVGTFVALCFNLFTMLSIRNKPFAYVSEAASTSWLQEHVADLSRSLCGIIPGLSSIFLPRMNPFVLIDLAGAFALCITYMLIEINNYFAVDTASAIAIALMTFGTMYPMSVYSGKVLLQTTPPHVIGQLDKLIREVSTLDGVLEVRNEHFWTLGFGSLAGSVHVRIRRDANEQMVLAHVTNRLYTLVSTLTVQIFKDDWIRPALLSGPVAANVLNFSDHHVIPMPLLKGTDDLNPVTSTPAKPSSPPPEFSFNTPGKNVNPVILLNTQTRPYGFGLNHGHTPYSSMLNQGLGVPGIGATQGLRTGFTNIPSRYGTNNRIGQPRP
active: [17] -0.322
inactive: [1] -0.098 | [2] 0.018 | [3] 0.146 | [4] 0.105 | [5] 0.001 | [6] -0.03 | [7] -0.127 | [8] 0.063 | [10] -0.004 | [11] 0.023 | [12] 0.126 | [13] 0.016 | [14] 0.011 | [16] 0.003 | [18] 0.003 | [19] -0.18 | [20] -0.005

STK3 isoform 2 (UniProt Q13188)
inactive: [1] 0.046 | [2] 0.04 | [3] 0.032 | [5] -0.047 | [6] -0.012 | [7] -0.017 | [8] 0.216 | [9] -0.01 | [10] 0.142 | [12] -0.075 | [14] 0.205 | [15] 0.015 | [16] -0.046 | [17] -0.068 | [19] 0.269 | [20] 0.002

SLC25A38 (UniProt Q96DW6)
UniProt Q96DW6, sequence (Q96DW6 whole entry, looked up): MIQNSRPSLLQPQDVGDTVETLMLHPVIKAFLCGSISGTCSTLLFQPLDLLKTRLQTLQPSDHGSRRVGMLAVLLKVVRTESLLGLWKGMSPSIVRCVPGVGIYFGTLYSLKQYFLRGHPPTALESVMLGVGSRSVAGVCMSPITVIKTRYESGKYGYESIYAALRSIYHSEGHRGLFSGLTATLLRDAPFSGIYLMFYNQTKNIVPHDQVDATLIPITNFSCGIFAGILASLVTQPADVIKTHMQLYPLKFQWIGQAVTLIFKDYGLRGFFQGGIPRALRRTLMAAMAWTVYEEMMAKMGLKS
inactive: [1] 0.037 | [2] 0.013 | [3] -0.005 | [4] 0.209 | [5] 0.012 | [6] 0.015 | [7] -0.055 | [8] 0.067 | [9] -0.127 | [10] 0.07 | [11] -0.062 | [12] 0.014 | [13] -0.049 | [14] 0.074 | [15] 0.06 | [16] -0.038 | [17] 0.321 | [18] 0.044 | [19] 0.097 | [20] 0.094

TAF1B (UniProt Q53T94)
UniProt Q53T94, sequence (Q53T94 whole entry, looked up): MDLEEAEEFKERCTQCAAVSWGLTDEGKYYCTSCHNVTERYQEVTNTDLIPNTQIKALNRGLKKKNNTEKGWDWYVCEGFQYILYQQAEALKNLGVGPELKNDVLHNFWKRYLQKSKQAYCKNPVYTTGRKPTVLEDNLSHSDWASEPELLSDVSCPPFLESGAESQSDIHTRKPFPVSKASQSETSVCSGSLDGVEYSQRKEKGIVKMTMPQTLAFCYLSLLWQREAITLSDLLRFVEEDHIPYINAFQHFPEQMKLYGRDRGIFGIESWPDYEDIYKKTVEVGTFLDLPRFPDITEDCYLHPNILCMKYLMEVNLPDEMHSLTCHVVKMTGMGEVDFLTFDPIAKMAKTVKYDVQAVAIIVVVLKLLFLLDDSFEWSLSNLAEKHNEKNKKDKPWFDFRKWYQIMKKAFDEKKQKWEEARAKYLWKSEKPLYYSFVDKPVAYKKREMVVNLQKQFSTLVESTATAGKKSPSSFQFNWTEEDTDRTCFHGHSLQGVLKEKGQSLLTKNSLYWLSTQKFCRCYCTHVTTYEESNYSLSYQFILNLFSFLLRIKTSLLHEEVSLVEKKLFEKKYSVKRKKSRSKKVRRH
inactive: [1] 0.397 | [2] -0.217 | [3] 0.11 | [4] -0.212 | [5] -0.057 | [6] -0.039 | [7] -0.12 | [8] 0.166 | [9] 0.045 | [10] 0.055 | [11] 0.175 | [12] -0.083 | [14] -0.024 | [15] 0.614 | [16] 0.073 | [17] -0.13 | [18] -0.177 | [19] -0.047 | [20] 0.016

TAOK2 (UniProt Q9UL54)
UniProt Q9UL54, sequence (Q9UL54 whole entry, looked up): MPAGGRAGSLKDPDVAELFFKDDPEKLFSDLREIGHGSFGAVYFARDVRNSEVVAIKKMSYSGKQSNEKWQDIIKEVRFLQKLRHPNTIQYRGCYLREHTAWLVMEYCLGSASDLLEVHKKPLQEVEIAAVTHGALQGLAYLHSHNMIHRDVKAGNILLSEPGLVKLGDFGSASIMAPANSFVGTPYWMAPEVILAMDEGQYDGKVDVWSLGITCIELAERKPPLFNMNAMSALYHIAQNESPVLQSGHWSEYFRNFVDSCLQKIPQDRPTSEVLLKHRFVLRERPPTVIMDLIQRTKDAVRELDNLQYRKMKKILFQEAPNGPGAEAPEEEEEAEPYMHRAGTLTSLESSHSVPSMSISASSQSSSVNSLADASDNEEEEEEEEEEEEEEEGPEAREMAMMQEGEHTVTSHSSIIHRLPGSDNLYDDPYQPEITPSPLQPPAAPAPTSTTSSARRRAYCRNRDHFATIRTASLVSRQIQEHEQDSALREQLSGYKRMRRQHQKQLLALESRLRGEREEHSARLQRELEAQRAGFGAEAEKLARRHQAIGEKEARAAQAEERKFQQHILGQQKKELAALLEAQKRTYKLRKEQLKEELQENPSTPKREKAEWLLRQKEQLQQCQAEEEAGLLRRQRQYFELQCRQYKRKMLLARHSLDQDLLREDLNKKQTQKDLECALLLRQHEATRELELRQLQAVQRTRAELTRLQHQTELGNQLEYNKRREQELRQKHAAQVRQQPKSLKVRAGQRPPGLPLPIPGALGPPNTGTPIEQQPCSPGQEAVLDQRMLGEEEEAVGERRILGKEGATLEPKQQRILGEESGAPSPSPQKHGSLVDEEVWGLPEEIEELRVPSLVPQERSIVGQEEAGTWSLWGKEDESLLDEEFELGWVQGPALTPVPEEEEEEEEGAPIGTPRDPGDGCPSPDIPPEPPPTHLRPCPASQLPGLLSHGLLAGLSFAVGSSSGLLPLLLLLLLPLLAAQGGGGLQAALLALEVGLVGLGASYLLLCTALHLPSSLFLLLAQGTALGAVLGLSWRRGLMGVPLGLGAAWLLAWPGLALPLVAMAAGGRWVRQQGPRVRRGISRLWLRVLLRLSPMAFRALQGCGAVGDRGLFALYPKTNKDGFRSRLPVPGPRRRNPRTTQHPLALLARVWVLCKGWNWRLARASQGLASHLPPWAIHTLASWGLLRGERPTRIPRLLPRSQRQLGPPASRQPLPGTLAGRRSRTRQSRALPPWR
inactive: [1] -0.039 | [2] -0.041 | [3] 0.059 | [4] 0.021 | [5] -0.056 | [6] -0.077 | [7] -0.005 | [8] -0.003 | [9] -0.005 | [10] 0.109 | [11] -0.053 | [12] 0.046 | [14] -0.001 | [15] -0.015 | [16] -0.033 | [17] 0.055 | [18] 0.02 | [19] 0.02 | [20] -0.009

SMYD3 (UniProt Q9H7B4)
UniProt Q9H7B4, sequence (Q9H7B4 whole entry, looked up): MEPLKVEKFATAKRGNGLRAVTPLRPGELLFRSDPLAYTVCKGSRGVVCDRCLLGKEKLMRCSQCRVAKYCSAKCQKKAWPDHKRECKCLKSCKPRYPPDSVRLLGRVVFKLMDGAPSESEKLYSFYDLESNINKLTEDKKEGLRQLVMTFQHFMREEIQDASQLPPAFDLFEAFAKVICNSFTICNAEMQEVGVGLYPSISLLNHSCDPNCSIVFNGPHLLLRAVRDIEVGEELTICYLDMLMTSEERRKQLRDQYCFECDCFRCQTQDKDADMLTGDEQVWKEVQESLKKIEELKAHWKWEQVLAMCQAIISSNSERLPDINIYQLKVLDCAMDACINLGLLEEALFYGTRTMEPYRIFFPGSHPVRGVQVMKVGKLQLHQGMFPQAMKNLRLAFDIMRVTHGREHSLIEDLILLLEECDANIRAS
inactive: [1] 0.036 | [2] 0.013 | [3] 0.017 | [4] -0.137 | [5] -0.051 | [6] -0.02 | [9] 0.045 | [10] -0.005 | [12] -0.122 | [13] -0.018 | [14] 0.036 | [15] 0.028 | [16] 0.022 | [17] 0.071 | [18] -0.044 | [19] 0 | [20] 0.034

SP1 (UniProt P08047)
UniProt P08047, sequence (P08047 whole entry, looked up): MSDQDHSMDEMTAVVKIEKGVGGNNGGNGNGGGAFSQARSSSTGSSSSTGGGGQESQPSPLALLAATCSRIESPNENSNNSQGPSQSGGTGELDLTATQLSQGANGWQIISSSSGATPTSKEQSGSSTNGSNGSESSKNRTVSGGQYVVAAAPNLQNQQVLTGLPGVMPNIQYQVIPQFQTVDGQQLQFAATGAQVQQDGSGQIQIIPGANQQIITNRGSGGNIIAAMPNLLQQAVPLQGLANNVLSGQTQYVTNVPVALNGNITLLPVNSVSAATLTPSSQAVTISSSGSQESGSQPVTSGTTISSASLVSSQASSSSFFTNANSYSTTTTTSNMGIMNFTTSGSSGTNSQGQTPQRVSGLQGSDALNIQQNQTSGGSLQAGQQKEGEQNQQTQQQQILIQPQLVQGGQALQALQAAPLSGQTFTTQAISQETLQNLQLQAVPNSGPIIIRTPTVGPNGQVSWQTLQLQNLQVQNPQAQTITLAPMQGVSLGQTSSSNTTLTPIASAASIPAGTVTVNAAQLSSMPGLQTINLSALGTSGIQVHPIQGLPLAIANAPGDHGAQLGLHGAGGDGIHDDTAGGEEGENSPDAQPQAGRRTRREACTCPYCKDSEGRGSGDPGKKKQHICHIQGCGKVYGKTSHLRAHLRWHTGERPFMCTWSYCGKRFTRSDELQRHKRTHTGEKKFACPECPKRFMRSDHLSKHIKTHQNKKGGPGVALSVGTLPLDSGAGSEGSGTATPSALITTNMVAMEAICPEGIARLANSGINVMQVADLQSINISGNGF
inactive: [1] -0.115 | [2] 0.056 | [3] 0.045 | [4] 0.015 | [5] 0.043 | [6] -0.008 | [7] -0.061 | [8] 0.019 | [9] 0.037 | [10] -0.154 | [11] -0.017 | [12] -0.013 | [13] 0.053 | [14] 0.03 | [15] 0.104 | [16] 0.073 | [17] -0.087 | [18] 0.005 | [19] -0.06 | [20] 0.003

SOX5 (UniProt P35711)
inactive: [1] 0.141 | [2] 0.175 | [3] 0.048 | [4] 0.176 | [5] -0.034 | [6] 0.049 | [7] -0.043 | [8] -0.043 | [9] 0.076 | [10] -0.131 | [11] 0.048 | [12] -0.113 | [13] -0.219 | [14] 0.017 | [15] 0.074 | [16] 0.034 | [17] -0.025 | [19] -0.104
